Measured values: the supplement of paper PMC10849652
Of roughly 7,900 targets only a part is listed; those with a hit were picked by preference. About 0.6% of all pairs of compound and target were hits. A number with no mark means an inactive call.

Key:
Assay in all cases: log2 fold change, soluble protein after heating vs DMSO (PISA); higher = thermal stabilisation; K562 cells, 10 uM, 30 min; active = over 0.2 and 3.5 SD of the protein, either way, in both replicates (recomputed)
[1] = compound: CN1CCN(CCOc2cc(OC3CCOCC3)c3c(Nc4c(Cl)ccc5c4OCO5)ncnc3c2)CC1 [saracatinib]
Summary of the method: (§1)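 K562 cells (2×10^6 cells/mL) were treated with 10 μM compound for 30 min, and aliquots were heated for 3 min over 48°C-58°C. Pooled aliquots were extracted in PBS with 0.5% NP-40 at 4°C, and the supernatant after 21,000xg for 90 min was measured by TMTpro 16plex LC-MS/MS with channel sums equalised. Reported thermal stability, relative to control samples and from duplicates, is a log2 fold change.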

[2] = compound: CN1CCN(c2nc(C3=C(c4c[nH]c5ccccc45)C(=O)NC3=O)c3ccccc3n2)CC1 [sotrastaurin]
Summary of the method: as §1

[3] = compound: CN1CC[C@H](c2c(O)cc(O)c3c(=O)cc(-c4ccccc4Cl)oc23)[C@H](O)C1 [alvocidib]
Summary of the method: as §1

[4] = compound: CN1CCc2c(c3ccccc3n2Cc2ccc(C(=O)NO)cc2)C1 [Tubastatin A]
Summary of the method: as §1

[5] = compound: CNC(=O)C1=CC=CC=C1NC2=NC(=NC=C2Cl)NC3=C(C=C(C=C3)N4CCOCC4)OC
Summary of the method: as §1

[6] = compound: CNC(=O)c1ccc(Nc2ncc(C(F)(F)F)c(NCc3nccnc3N(C)S(C)(=O)=O)n2)cc1 [defactinib]
Summary of the method: as §1

[7] = compound: CNCc1ccc(-c2[nH]c3cc(F)cc4c3c2CCNC4=O)cc1 [rucaparib]
Summary of the method: as §1

[8] = compound: CNc1nc(-c2ccc3c(N)n[nH]c3c2)cc(N2C[C@@H](C(=O)NC3CCCCC3)CC[C@H]2C)n1
Summary of the method: as §1

[9] = compound: COC(=O)N[C@@H](C)CNc1nccc(-c2cn(C(C)C)nc2-c2cc(Cl)cc(NS(C)(=O)=O)c2F)n1 [encorafenib]
Summary of the method: as §1

[10] = compound: COC(=O)[C@H](CCSC)NC(=O)C1=C(C=C(C=C1)NC[C@H](CS)N)C2=CC=CC=C2
Summary of the method: as §1

[11] = compound: COC1=CC=C(C=C1)CN2C=CC3=C2C=C(C=C3)C(=O)NO
Summary of the method: as §1

[12] = compound: CON(C)C(=O)N1N=C(c2cc(F)ccc2F)S[C@@]1(CCCN)c1ccccc1 [filanesib]
Summary of the method: as §1

[13] = compound: CO[C@H]1C[C@@H]2CC[C@@H](C)[C@@](O)(O2)C(=O)C(=O)N2CCCC[C@H]2C(=O)O[C@H]([C@H](C)C[C@@H]2CC[C@H](n3cnnn3)[C@H](OC)C2)CC(=O)[C@H](C)/C=C(\C)[C@@H](O)[C@@H](OC)C(=O)[C@H](C)C[C@H](C)/C=C/C=C/C=C/1C [zotarolimus]
Summary of the method: as §1

[14] = compound: COc1cc(C(=O)O)ccc1NC(=O)[C@@H]1N[C@@H](CC(C)(C)C)[C@](C#N)(c2ccc(Cl)cc2F)[C@H]1c1cccc(Cl)c1F [idasanutlin]
Summary of the method: as §1

[15] = compound: COc1cc(Nc2ncc3c(n2)-c2ccc(Cl)cc2C(c2c(F)cccc2OC)=NC3)ccc1C(=O)O [alisertib]
Summary of the method: as §1

[16] = compound: COc1cc2nc(-c3cc(F)ccc3O)nc(N[C@@H]3CNC[C@H]3C(C)(C)O)c2cc1OC
Summary of the method: as §1

[17] = compound: COc1cc2ncnc(Nc3ccc(F)c(Cl)c3)c2cc1OCCCN1CCOCC1 [gefitinib]
Summary of the method: as §1

[18] = compound: COc1cccc2cc(-c3nc([C@H]4CC[C@H](C(=O)O)CC4)n4ncnc(N)c34)[nH]c12
Summary of the method: as §1

[19] = compound: CS(=O)(=O)CCNCc1ccc(-c2ccc3ncnc(Nc4ccc(OCc5cccc(F)c5)c(Cl)c4)c3c2)o1 [lapatinib]
Summary of the method: as §1

[20] = compound: CS(=O)(=O)N1CCN(Cc2cc3nc(-c4cccc5[nH]ncc45)nc(N4CCOCC4)c3s2)CC1 [pictilisib]
Summary of the method: as §1

UniProt Q9BZH6, sequence (Q9BZH6 whole entry, looked up): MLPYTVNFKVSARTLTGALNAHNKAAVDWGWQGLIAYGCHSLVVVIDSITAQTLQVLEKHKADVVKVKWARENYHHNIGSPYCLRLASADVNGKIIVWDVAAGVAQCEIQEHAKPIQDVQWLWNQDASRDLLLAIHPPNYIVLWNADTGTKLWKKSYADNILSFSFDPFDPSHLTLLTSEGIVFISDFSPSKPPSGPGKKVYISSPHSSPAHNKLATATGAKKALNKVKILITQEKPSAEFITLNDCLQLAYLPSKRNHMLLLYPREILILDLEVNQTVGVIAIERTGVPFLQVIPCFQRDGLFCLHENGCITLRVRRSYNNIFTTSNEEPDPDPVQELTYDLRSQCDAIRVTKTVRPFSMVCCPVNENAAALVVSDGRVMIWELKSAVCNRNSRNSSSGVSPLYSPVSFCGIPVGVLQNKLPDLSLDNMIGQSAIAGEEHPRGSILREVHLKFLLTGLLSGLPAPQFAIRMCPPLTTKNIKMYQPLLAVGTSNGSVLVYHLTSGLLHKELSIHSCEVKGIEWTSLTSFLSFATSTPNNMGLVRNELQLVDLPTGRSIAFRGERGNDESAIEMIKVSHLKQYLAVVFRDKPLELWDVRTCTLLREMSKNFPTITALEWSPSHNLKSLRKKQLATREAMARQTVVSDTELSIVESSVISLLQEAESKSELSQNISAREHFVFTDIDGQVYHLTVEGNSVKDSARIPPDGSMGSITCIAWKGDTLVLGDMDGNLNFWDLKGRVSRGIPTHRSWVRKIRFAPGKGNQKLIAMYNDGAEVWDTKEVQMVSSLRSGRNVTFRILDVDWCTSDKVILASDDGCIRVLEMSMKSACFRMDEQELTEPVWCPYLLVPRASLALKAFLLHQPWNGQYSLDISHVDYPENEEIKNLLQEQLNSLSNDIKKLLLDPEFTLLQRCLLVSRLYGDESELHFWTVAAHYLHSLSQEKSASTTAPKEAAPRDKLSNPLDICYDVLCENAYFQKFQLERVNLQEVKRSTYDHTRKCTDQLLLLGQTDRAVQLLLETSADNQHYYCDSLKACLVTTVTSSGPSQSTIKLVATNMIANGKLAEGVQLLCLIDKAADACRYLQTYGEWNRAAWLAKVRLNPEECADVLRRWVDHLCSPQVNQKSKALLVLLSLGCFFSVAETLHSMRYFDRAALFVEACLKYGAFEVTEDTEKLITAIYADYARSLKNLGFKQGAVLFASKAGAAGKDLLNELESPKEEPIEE
UniProt Q14157, sequence (Q14157 whole entry, looked up): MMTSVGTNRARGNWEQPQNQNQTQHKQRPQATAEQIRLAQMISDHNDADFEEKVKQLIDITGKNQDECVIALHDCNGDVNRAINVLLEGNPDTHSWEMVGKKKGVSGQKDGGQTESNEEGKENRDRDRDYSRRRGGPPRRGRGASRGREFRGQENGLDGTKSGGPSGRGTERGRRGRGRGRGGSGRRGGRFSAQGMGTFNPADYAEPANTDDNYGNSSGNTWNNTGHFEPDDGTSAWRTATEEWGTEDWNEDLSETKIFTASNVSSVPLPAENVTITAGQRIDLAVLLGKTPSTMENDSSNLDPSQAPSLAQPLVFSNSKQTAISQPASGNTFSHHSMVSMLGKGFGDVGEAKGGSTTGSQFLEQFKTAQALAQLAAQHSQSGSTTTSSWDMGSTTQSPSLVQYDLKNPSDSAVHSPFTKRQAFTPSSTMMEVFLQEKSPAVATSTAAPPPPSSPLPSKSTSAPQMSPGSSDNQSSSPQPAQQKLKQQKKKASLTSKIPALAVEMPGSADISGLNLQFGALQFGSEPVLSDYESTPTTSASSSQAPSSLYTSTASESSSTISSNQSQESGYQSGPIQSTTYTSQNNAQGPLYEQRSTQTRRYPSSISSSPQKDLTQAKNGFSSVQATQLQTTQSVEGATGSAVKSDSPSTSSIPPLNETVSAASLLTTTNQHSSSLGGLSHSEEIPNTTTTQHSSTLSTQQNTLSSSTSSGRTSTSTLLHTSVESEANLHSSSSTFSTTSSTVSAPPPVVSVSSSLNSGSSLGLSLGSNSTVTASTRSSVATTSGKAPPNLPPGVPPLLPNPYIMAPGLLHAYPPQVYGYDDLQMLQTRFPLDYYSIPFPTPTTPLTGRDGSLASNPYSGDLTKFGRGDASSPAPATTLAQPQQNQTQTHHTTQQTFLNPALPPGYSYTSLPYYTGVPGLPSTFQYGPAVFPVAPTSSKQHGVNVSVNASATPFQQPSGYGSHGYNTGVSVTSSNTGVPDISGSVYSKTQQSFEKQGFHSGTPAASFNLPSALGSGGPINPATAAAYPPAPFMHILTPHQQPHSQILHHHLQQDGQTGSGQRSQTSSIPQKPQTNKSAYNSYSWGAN
UniProt Q8IWV8, sequence (Q8IWV8 whole entry, looked up): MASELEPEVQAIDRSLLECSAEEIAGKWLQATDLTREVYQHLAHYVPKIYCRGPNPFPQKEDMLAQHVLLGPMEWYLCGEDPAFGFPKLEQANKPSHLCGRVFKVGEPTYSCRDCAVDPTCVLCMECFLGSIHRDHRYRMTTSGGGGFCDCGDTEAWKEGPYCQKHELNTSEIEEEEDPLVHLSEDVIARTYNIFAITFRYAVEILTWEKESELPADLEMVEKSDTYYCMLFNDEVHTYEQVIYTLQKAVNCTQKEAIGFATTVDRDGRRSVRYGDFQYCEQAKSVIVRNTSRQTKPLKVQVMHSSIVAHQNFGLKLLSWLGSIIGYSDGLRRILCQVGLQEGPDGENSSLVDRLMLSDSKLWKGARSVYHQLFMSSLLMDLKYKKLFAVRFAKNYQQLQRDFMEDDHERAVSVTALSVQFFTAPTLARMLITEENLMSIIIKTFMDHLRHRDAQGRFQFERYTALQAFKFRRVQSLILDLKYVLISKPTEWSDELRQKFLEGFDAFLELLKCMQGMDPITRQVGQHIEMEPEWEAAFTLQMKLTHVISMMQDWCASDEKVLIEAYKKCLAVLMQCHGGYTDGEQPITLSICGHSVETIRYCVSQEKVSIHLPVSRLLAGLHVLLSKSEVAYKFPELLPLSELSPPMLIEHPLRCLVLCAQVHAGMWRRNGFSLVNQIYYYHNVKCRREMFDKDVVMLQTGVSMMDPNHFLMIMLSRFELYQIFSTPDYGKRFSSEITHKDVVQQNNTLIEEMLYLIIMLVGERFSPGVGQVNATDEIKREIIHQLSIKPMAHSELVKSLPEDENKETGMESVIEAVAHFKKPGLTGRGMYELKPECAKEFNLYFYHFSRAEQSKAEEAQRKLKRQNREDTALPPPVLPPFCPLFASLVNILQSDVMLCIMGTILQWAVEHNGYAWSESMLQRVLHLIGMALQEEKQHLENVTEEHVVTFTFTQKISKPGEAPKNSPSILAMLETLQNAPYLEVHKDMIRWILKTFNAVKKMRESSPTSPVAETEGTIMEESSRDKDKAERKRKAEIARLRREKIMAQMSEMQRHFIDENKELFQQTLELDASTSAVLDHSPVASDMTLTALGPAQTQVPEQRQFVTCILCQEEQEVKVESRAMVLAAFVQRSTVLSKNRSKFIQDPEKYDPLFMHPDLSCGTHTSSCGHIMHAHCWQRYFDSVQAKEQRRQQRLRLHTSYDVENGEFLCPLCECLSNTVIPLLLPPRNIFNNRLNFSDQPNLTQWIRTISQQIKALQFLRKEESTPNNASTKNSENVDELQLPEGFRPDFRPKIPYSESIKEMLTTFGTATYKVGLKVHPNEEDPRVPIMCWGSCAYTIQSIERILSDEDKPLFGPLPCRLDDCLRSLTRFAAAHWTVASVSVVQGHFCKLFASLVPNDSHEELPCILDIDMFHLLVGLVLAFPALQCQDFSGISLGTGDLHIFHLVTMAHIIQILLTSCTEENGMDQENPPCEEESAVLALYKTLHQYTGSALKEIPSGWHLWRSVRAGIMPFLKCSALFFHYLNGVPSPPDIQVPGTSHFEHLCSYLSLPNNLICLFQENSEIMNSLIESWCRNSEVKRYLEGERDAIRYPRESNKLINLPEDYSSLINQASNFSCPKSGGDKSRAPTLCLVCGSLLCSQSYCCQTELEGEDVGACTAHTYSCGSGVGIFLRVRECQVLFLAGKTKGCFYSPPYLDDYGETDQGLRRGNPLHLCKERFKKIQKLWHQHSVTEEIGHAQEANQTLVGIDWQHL
UniProt Q86SZ2, sequence (Q86SZ2 whole entry, looked up): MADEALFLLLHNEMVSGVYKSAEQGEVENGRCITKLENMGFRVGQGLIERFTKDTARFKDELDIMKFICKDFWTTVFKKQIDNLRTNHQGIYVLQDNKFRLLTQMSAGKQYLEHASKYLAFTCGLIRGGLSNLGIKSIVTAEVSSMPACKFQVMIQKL
UniProt Q9BQB6, sequence (Q9BQB6 whole entry, looked up): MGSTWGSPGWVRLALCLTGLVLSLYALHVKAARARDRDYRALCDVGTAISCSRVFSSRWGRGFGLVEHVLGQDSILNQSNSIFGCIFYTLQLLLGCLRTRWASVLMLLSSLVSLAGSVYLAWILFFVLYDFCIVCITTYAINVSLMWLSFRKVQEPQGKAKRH
UniProt Q8TBZ6, sequence (Q8TBZ6 whole entry, looked up): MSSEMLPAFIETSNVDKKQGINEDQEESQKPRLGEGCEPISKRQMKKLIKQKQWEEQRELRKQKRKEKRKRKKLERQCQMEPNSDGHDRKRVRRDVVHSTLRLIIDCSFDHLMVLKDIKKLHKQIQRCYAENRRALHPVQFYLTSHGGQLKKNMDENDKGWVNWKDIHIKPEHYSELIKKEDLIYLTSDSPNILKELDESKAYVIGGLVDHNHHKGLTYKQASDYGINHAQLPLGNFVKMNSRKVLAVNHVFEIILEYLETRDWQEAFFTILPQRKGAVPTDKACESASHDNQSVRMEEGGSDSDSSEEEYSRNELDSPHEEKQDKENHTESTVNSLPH
UniProt Q9BTX3, sequence (Q9BTX3 whole entry, looked up): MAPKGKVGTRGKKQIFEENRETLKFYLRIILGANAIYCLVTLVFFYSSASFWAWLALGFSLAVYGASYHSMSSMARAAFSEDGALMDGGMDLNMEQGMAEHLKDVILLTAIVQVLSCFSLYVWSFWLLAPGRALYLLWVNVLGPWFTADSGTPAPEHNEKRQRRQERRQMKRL

Target | log2 fold change [1] | log2 fold change [2] | log2 fold change [3] | log2 fold change [4] | log2 fold change [5] | log2 fold change [6] | log2 fold change [7] | log2 fold change [8] | log2 fold change [9] | log2 fold change [10] | log2 fold change [11] | log2 fold change [12] | log2 fold change [13] | log2 fold change [14] | log2 fold change [15] | log2 fold change [16] | log2 fold change [17] | log2 fold change [18] | log2 fold change [19] | log2 fold change [20]
WDR11 (UniProt Q9BZH6) | -0.079 | 0.059 | 0.06 | -0.029 | -0.021 | 0.016 | -0.382 (active) | -0.052 | -0.034 | 0.017 | -0.069 | 0.027 | -0.058 | -0.124 | -0.062 | 0.104 | -0.016 | 0.094 | -0.094 | 0.094
UBR2 (UniProt Q8IWV8) | -0.065 | -0.024 | 0.132 | 0.098 | -0.014 | -0.052 | -0.012 | 0.145 | 0.143 | 0.085 | -0.016 | 0.027 | -0.105 | 0.054 | -0.041 | 0.024 | -0.021 | 0.061 | 0.052 | 0.036
TMEM208 (UniProt Q9BTX3) | -0.047 | -0.02 | -0.039 | 0.003 | -0.142 | -0.023 | -0.045 | -0.099 | 0.145 | -0.164 | -0.131 | -0.254 | -0.111 | -0.137 | 0.109 | 0.019 | -0.055 | -0.146 | -0.151 | -0.17
TRAPPC6B (UniProt Q86SZ2) | 0.035 | -0.068 | -0.055 | 0.031 | -0.034 | -0.046 | 0.012 | 0.008 | -0.02 | 0.022 | 0.055 | -0.023 | 0.012 | -0.023 | -0.009 | -0.003 | 0.042 | 0.028 | 0.019 | 0.02
TOM1 isoform 2 (UniProt O60784) | 0.033 | -0.132 | 0.001 | 0.132 | -0.025 | -0.087 | -0.024 | -0.043 | 0.009 | 0.089 | -0.118 | -0.031 | -0.001 | 0.056 | -0.002 | -0.039 | -0.031 | 0 | 0.014 | -0.154
TMEM214 (UniProt Q6NUQ4) | -0.04 | 0.068 | 0.009 | 0.062 | -0.002 | -0.04 | 0.121 | 0.03 | 0.041 | -0.039 | -0.003 | 0.185 | -0.013 | -0.045 | -0.041 | 0.282 (active) | -0.012 | -0.111 | 0.046 | -0.055
VPS51 (UniProt Q9UID3) | -0.029 | -0.097 | -0.113 | 0.029 | -0.011 | -0.056 | 0.041 | -0.034 | 0.046 | 0.002 | 0.029 | -0.024 | -0.01 | -0.098 | -0.092 | 0.055 | 0.019 | -0.057 | -0.032 | 0.013
TSFM (UniProt P43897) | 0.057 | -0.157 | -0.132 | 0.063 | 0.021 | -0.166 | -0.001 | -0.073 | 0.167 | -0.082 | 0.152 | -0.146 | 0.042 | 0.039 | 0.047 | 0.12 | 0.117 | -0.002 | -0.006 | 0.066
VKORC1 (UniProt Q9BQB6) | 0.002 | -0.086 | 0.073 | -0.052 | 0.105 | -0.038 | -0.059 | 0.026 | 0.057 | -0.023 | 0.079 | -0.077 | 0.022 | -0.089 | 0.016 | -0.019 | -0.05 | -0.144 | -0.06 | -0.021
UBAP2L isoform 1 (UniProt Q14157) | -0.001 | 0.063 | -0.092 | -0.016 | 0.038 | -0.02 | -0.017 | -0.073 | -0.014 | -0.015 | 0.016 | -0.014 | 0.011 | 0.059 | -0.05 | 0.213 | 0.074 | 0.103 | -0.248 | -0.114
UFD1 isoform 1 (UniProt Q92890) | 0.008 | 0.005 | -0.021 | 0.027 | -0.022 | -0.013 | -0.02 | -0.054 | -0.004 | 0 | 0.225 (active) | -0.033 | -0.028 | -0.043 | -0.023 | -0.052 | -0.001 | 0.033 | 0.018 | -0.037
VPS39 (UniProt Q96JC1) | 0 | -0.097 | -0.035 | 0.033 | -0.015 | -0.068 | 0.039 | 0.005 | -0.006 | -0.03 | -0.038 | -0.119 | 0.023 | -0.028 | -0.012 | 0.021 | 0.051 | -0.059 | -0.012 | -0.035
TMEM63B (UniProt Q5T3F8) | -0.084 | -0.055 | 0.021 | -0.015 | 0.019 | 0.015 | -0.004 | -0.068 | 0.023 | 0 | -0.125 | -0.089 | -0.018 | 0.011 | -0.037 | -0.028 | -0.03 | -0.028 | 0.032 | 0.003
VPS8 (UniProt Q8N3P4) | -0.009 | -0.096 | -0.038 | 0.09 | 0.002 | -0.171 | 0.023 | -0.015 | 0.093 | -0.078 | 0.092 | 0.001 | 0.043 | -0.03 | 0.133 | 0.01 | 0.076 | -0.025 | 0.046 | 0.055
TRMT10A (UniProt Q8TBZ6) | -0.028 | -0.024 | -0.12 | -0.038 | 0.054 | -0.06 | 0.016 | 0.032 | 0.026 | 0.036 | -0.195 | -0.134 | 0.054 | -0.081 | 0.048 | -0.006 | -0.025 | 0.028 | 0.03 | 0.093
TMEM189-UBE2V1 (UniProt I3L0A0) | 0.041 | 0.157 | 0.016 | -0.007 | -0.004 | -0.014 | -0.059 | -0.038 | 0 | 0.018 | -0.034 | -0.051 | -0.049 | -0.024 | -0.105 | -0.048 | -0.034 | 0.112 | 0.011 | -0.026
